Bioassay records (PubChem BioAssay)
Sampled rows, rich in hits. Any-hit rate of the full collection: about 19%.
IL1B secr inh: qHTS for Inhibitors of Inflammasome Signaling: IL-1-beta AlphaLISA Primary Screen; THP-1 LPS/ATP IL-1B secretion, AlphaLISA, 16 h; active compounds read low; activity change, % at 57.5 µM; 4.7% of 360,000 active; in the data active = activity change below about -50%; inconclusive = mostly about -30% to -49%
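THP-1 cells pretreated 1 hr with compounds (up to 57.5 uM final), then stimulated with LPS (250 ng/mL final) plus ATP (1.25 mM final); secreted IL-1B measured by AlphaLISA after 16 hr, decreased signal indicating inhibition.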
DT40 TDP1 CPT: qHTS for Inhibitors of human tyrosyl-DNA phosphodiesterase 1 (TDP1): qHTS in cells in presence of CPT; Potency, µM (top dose mostly 46.2 µM), usual class: inhibitors; chicken DT40 Tdp1-/-;hTDP1 cells + 20 nM CPT, ATP luminescence, 48 h; 12% of 420,000 active; note: nearly all actives have a fitted effect of over 55% in size
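Cell growth measured by CellTiter-Glo luminescence after a minimum 48 h, 37 C compound exposure with 20 nM CPT in Tdp1-knockout DT40 cells stably expressing hTDP1, seeded 400/well; qHTS titration format.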
HT1080NT lethal: qHTS for induction of synthetic lethality in tumor cells producing 2HG: qHTS for the HT-1080-NT fibrosarcoma cell line. HT-1080-NT fibrosarcoma viability, CellTiter-Glo ATP luminescence, 48 h. Potency, µM (top dose mostly 46.1 µM), usual class: cytotoxic. 1.6% of 360,000 active;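 note: NT is the 2HG producing partner of a matched IDH1 knockdown line; nearly all actives have a fitted effect of over 55% in size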
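Luminescent CellTiter-Glo readout after 48 hours of compound exposure at 37 degrees C defined viability of HT-1080-NT cells. Activity was normalized to DMSO wells and cell-free media wells; concentration-response curves were fitted and assigned curve classes.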
DT40 TDP1 no CPT: qHTS for Inhibitors of human tyrosyl-DNA phosphodiesterase 1 (TDP1): qHTS in cells in absence of CPT | 15% of 420,000 active | Potency, µM (series often up to 46.2 µM), hits mostly inhibitors | DT40 Tdp1-/- hTDP1 cells, no CPT, ATP luminescence, 48 h | AID 686978, 2013; note: nearly all actives have a fitted effect of over 55% in size
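DT40 Tdp1-/-;hTDP1 cells, no CPT (DMSO vehicle only), 400 cells/well; compounds pin-transferred; ≥48 hr, 37 °C; CellTiter-Glo 30 min RT dark, luminescence read.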
HT1080 IDH1KD tx: qHTS for induction of synthetic lethality in tumor cells producing 2HG: qHTS for the HT-1080-IDH1KD cell line; Potency, µM (series often up to 46.1 µM), usual class: cytotoxic; 2% of 360,000 active; AID 686971, 2013; HT-1080 IDH1 knockdown viability, ATP luminescence, 48 h
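Viability of IDH1-knockdown HT-1080 fibrosarcoma cells was assessed by CellTiter-Glo after 48 h at 37 °C with titrated compound; concentration-effect curves were classified by fit quality and response size.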
Hits are given with their value; i = inactive; ? = inconclusive; nt = no result shown; [ ] = dose if it differs, or a comment. Unless noted, calls come from the whole dose curve; as a rule, active = well fitted curve in the direction sought with a large enough effect; inconclusive = small, poorly fitted or top-dose-only effect, or another doubt; inactive = no such curve, though single readings can be large; an effect the other way counts as inactive or inconclusive.

SMILES	IL1B secr inh	DT40 TDP1 CPT	HT1080NT lethal	DT40 TDP1 no CPT	HT1080 IDH1KD tx
COCc1cccc(-c2csc(C(NC(C)=O)c3cccc(F)c3)n2)c1 (stereo unspecified)	i	i	i	i	i
CCCS(=O)(=O)NC(=O)C1(C)CCN(C(=O)c2ccc(C(F)(F)F)nc2C)C1 (stereo unspecified)	i	i	?	i	i
C/C=C/C=N/Nc1nc(C)cc(=O)[nH]1	i	i	i	i	i
CN(C)c1ccc(/C=C/c2ccnc3ccccc23)cc1[N+](=O)[O-]	nt	i	nt	i	nt
CCOC(=O)N1CCN(C/C(C)=C/c2ccccc2)CC1	i	i	i	i	i
C/C(=N\NC(=O)c1cccnc1)c1ccc(C)c([N+](=O)[O-])c1	i	i	i	i	i
CC(c1nc2ccccc2n1Cc1ccccc1)N1CCCCC1 (stereo unspecified)	i	16.4µM	i	18.4µM	i
COc1cccc(C(=O)NCc2nnc(SCC(=O)Nc3nccs3)n2-c2cccc(C)c2)c1	i	i	i	i	i
O=C1N=c2ccccc2=C1c1sc(=S)n(NC(=O)c2ccccc2)c1O	i	18µM	i	?	i
COc1cccc(NC(=O)COc2ncnc3sc(C)c(C)c23)c1	i	i	i	i	i
O=C(N/N=C/c1cccs1)c1cncc(Br)c1	i	i	i	i	i
CN1CCc2c(sc3c2C(=O)NC(c2ccco2)N3)C1 (stereo unspecified)	i	i	i	i	i
C=CCNC(=O)c1ccc2c(c1)nnn2C	i	i	i	i	i
Cc1ccc(OCC(=O)Nc2ccncc2)c(C)c1	i	21µM	i	8.2µM	i
O=C(CSc1ncc2c(n1)-c1cc(Cl)ccc1N(Cc1ccccc1F)S2(=O)=O)Nc1cccc(C(F)(F)F)c1	nt	18µM	nt	?	nt
Cc1nc2ccccc2n1Cc1ccccc1	i	16.4µM	i	?	?
COc1ccc2cc(C(=O)N/N=C/c3sc4ccccc4c3O)ccc2c1	i	10µM	?	7.3µM	?
Nc1ccc(S(=O)(=O)Nc2cnc3ccccc3n2)cc1	i	i	?	i	i
NC(=O)CSc1oc(-c2ccco2)nc1S(=O)(=O)c1ccc(F)cc1	i	i	i	i	i
O=C(NCCc1cccnc1)c1cc(COc2ccc(F)cc2Cl)on1	i	?	?	?	15µM
CCC(CC)C(=O)N(C)c1c(C)nc2c(OCc3ccc(Cl)cc3Cl)cccn12	?	4.6µM	?	3.7µM	?
C=C(CCC(=O)c1ccccc1)C(=O)c1ccccc1	-83.4	6.51µM	25.9µM	2.06µM	?
COc1ccccc1N1CCN(C2C(=O)Nc3ccccc3-n3nnnc32)CC1 (stereo unspecified)	i	?	i	?	i
CCC(Oc1ccccc1)C(=O)NCCOC (stereo unspecified)	i	i	i	?	i
O=C(NCCC(=O)N(CCc1ccccc1)Cc1ccccc1)c1ccc([N+](=O)[O-])cc1	i	?	i	23.1µM	i
SMILES	IL1B secr inh	DT40 TDP1 CPT	HT1080NT lethal	DT40 TDP1 no CPT	HT1080 IDH1KD tx
CC1CC1C(=O)OCC(=O)Nc1ccc(S(=O)(=O)N2CCOCC2)cc1 (stereo unspecified)	i	i	i	i	i
O=C(c1ccc(OC2CCN(Cc3ccc(F)cc3)CC2)cc1)N1CCCC1	i	i	i	i	i
COc1cccc2c1OC[C@@H](CO)[C@H]2N(C)C(=O)Nc1ccc(Cl)cc1Cl	i	13µM	i	10.3µM	i
COc1cc(C2Nc3ccc4ncccc4c3C3=C2C(=O)CCC3)cc(OC)c1OC (stereo unspecified)	i	?	i	?	i
O=[N+]([O-])c1ccc(CC(Cl)c2ccccn2)cc1 (stereo unspecified)	-50.1	i	i	i	i
O=C(NC(=S)Nc1ccccc1N1CCCCC1)c1ccccc1	i	?	i	25.9µM	i
O=C(Cc1ccc2c(c1)OCCO2)Nc1cc(C(F)(F)F)ccc1N1CCOCC1	?	?	i	?	i
CCCOc1ccc(C(=O)NC(=S)N2CCN(c3cc4c(cc3F)c(=O)c(C(=O)O)cn4CC)CC2)cc1	i	16µM	i	15µM	i
Cc1ccc(S(=O)(=O)CCC(=O)Nc2ccccc2N2CCCC2)cc1	i	?	i[9.24 µM]	i	i
COc1cc(/C=C/C2=NNC(=O)CC2)cc(OC)c1OC	i	i	i	i	i
CCOc1cc(N2CCOCC2)c(OCC)cc1NC(=O)c1nc2nc(C)cc(C)n2n1	i	?	i	23µM	i
CCCCN1C(=O)/C(=C/C=C2/CC(C)(C)CN2C)SC1=S	-59	?	i	?	i
CCN1/C(=C/C=C/c2sc3ccccc3[n+]2CC)Sc2ccccc21	-105	0.18µM	1.6µM	0.15µM	1.5µM
Cc1cc(=O)n2nc(N3CCCC(C(=O)NC4CCC(C)CC4)C3)sc2n1 (stereo unspecified)	i	i	i	i	i
CC1CCN(S(=O)(=O)c2ccc(Oc3ccc([N+](=O)[O-])cc3)cc2)CC1	?	16µM	?	16µM	i
COc1cc(C(=O)NCC(c2cccs2)N2CCOCC2)ccc1OCc1ccc(Cl)cc1 (stereo unspecified)	?	6.51µM	i	3.66µM	?
Cc1cnc(NC(=O)NCC2CCCC(CNC(=O)Nc3ncc(C)s3)C2)s1 (stereo unspecified)	-98	?	?	?	?
CCCn1c(SCC(=O)N2CCN(C(C)=O)CC2)nc2sc3c(c2c1=O)CCC3	i	i	i	i	i
CCn1c(=O)c2cc(C(=O)NCc3ccc(F)cc3Cl)sc2c2ccccc21	nt	i	nt	i	nt
O=C(C1COc2ccccc2O1)N1CCN(c2ccc(C(F)(F)F)cn2)CC1 (stereo unspecified)	i	i	i	i	i
COC(=O)c1ccc(NC(=O)CSc2ncc3c(n2)-c2cc(Cl)ccc2N(Cc2ccccc2)S3(=O)=O)cc1	nt	?	nt	21µM	nt
Cc1ccc(Cl)cc1N1CCN(C(=O)Cn2ccc3ccccc3c2=O)CC1	-66	16µM	i	21µM	?
CC(c1ccco1)N(C(=O)C12CC3CC(CC(C)(C3)C1)C2)c1ccccn1 (stereo unspecified)	i	16µM	i	21µM	i
O=C(CCC1N=C2c3ccccc3N=C(SCC(=O)Nc3ccc(F)cc3)N2C1=O)NCc1cccs1 (stereo unspecified)	nt	15µM	nt	15µM	nt
Cc1cc(C)nc(Sc2nc(Nc3ccccc3)nc(Sc3nc(C)cc(C)n3)n2)n1	-54	i	i	29µM	i
CCN1C(=O)[C@@H]2[C@@H](c3ccc(-c4ccc(F)cc4)cc3)N3CCC[C@@]3(C(=O)OC)[C@@H]2C1=O	i	?	i	?	i
